From PubChem BioAssay AID652071 (NMMLSC, 2013)
Calls of active or inactive are those of the source. The rule behind the calls is not given here.

assay: yeast cytosolic pH changes via V-ATPase – S. cerevisiae, pHLuorin, powder set 4, dose response (AID 652071); conditions: S. cerevisiae pHLuorin cytosolic pH fluorescence; series mostly up to 100 µM

outcome, inactive:
NC(=O)c1cccc(C(=O)Nc2ccccc2N2CCCCC2)c1
CN(C)Cc1ccc(C(=O)Nc2ccccc2N2CCN(C)CC2)o1
CC(=O)N1CCN(c2ccccc2NC(=O)c2cccc(C(N)=O)c2)CC1
CC(=O)N1CCN(c2ccccc2NC(=O)c2ccc(Cl)o2)CC1
CC(=O)N1CCN(c2ccccc2NC(=O)c2ccc(CN(C)C)o2)CC1
Cc1cccc(C(=O)Nc2ccccc2N2CCN(C)CC2)n1
CN1CCN(c2ccccc2NC(=O)c2ccc(C(C)(C)C)o2)CC1
O=C(Nc1ccccc1N1CCOCC1)c1ccc(Cl)o1
CC(=O)N1CCN(c2ccccc2NC(=O)c2cccc(C#N)c2)CC1
CN1CCN(c2ccccc2NC(=O)c2cnc(N)o2)CC1
CC(=O)N1CCN(c2ccccc2NC(=O)c2cc(C)ccn2)CC1
Cc1cncc(C(=O)Nc2ccccc2N2CCN(C)CC2)n1
CC(=O)N1CCN(c2ccccc2NC(=O)c2ccc(S(C)(=O)=O)o2)CC1
CN1CCN(c2ccccc2NC(=O)c2cccc(Br)n2)CC1
CN1CCN(c2ccccc2NC(=O)c2ccc(Br)o2)CC1
CN1CCN(c2ccccc2NC(=O)c2cccc(C#N)c2)CC1
CC(C)(C)c1ccc(C(=O)Nc2ccccc2N2CCCCC2)o1
CN(C)C(=O)c1cccc(C(=O)Nc2ccccc2N2CCCCC2)c1
Cc1cncc(C(=O)Nc2ccccc2N2CCCCC2)n1
CN1CCN(c2ccccc2NC(=O)c2cccc(Cl)n2)CC1
CC(=O)N1CCN(c2ccccc2NC(=O)c2ccc(C(N)=O)o2)CC1
CC(=O)N1CCN(c2ccccc2NC(=O)c2cccc(CC#N)c2)CC1
COCc1ccc(C(=O)Nc2ccccc2N2CCCCC2)o1
CN1CCN(c2ccccc2NC(=O)c2cc(C(F)(F)F)ccn2)CC1
CN(C)Cc1cccc(C(=O)Nc2ccccc2N2CCN(C)CC2)c1
CC(=O)N1CCN(c2ccccc2NC(=O)c2cccc(Cl)n2)CC1
CN1CCN(c2ccccc2NC(=O)c2cccc(C(F)(F)F)n2)CC1
O=C(Nc1ccccc1N1CCCCC1)c1cccc(Cl)n1
COCc1cccc(C(=O)Nc2ccccc2N2CCN(C(C)=O)CC2)c1
COCc1ccc(C(=O)Nc2ccccc2N2CCN(C)CC2)o1
O=C(Nc1ccccc1N1CCCCC1)c1cccc(C(F)(F)F)c1
CS(=O)(=O)c1cccc(C(=O)Nc2ccccc2N2CCOCC2)c1
Nc1cncc(C(=O)Nc2ccccc2N2CCCCC2)n1
CN1CCN(c2ccccc2NC(=O)c2cccc(C(=O)N(C)C)c2)CC1
